The full list was thinned out, with hits kept by preference.
Dicer inh – inhibitors of Dicer pre-microRNA processing, primary screen, biochemical, cat-ELCCA, chemiluminescence. Endoribonuclease Dicer (Homo sapiens), Q9UPY3. cat-ELCCA pre-miR-21 Dicer processing; hits give high values. z-score at 25 µM. 47,000 compounds, 6% hits. AID 1347074, 2019; in the data active = z-score above about 3, passing the limit was not always enough;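 note: higher signal means more uncleaved substrate so more Dicer inhibition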
Hits are given with their value.

Results for O=C(O)c1ccc(-c2cc(C(F)(F)F)ccc2Cl)o1 ?
Dicer inh: inactive

How did CCOC(=O)Cc1csc(NS(=O)(=O)c2cc(C)c(Cl)cc2C)n1 do in these assays?
Dicer inh: inactive

Results for CC(C)c1ccc(NCN2C(=O)CCC2=O)cc1 ?
Dicer inh: 3.67

How did CCCCCn1c(SCc2ncc(C(F)(F)F)cc2Cl)n[nH]c1=O do in these assays?
Dicer inh: inactive

How did Nc1cc(=O)n(Cc2ccccc2)c(=O)n1-c1ccccc1 do in these assays?
Dicer inh: inactive

Results for CC(C)(O)C#Cc1ccc(/C=N/Nc2c(Cl)cc(Cl)cc2Cl)cc1 ?
Dicer inh: inactive

Results for COc1ccc2sc(C(=O)O)c(Br)c2c1 ?
Dicer inh: 4.3

How did COc1ccc(OC)c(CN2CCN(Cc3ccc(OC)c(Br)c3)CC2)c1 do in these assays?
Dicer inh: inactive

How did Nc1c2cnc(N3CCCC3)nc2nc(=O)n1-c1ccc(Cl)cc1 do in these assays?
Dicer inh: inactive

What do the screens show for `FC(F)(F)c1ccnc(-n2ccc(-c3cccs3)n2)n1`?
Dicer inh: inactive

What do the screens show for `Cc1ccc(N2C(=O)C3C4C=CC(O4)C3C2=O)cc1C` (configuration not stated)?
Dicer inh: inactive

Results for O=C(NCCO)C(=O)NCc1ccccn1 ?
Dicer inh: inactive

What do the screens show for `CC(C)(ONC(=O)Nc1ccccc1Cl)C(=O)O`?
Dicer inh: inactive

How did CC(=O)Nc1ccc(NC(=O)CC2(CC(=O)O)CCCC2)cc1 do in these assays?
Dicer inh: inactive

How did CCCc1cc(C(=O)Cc2csc(C)n2)c(O)cc1O do in these assays?
Dicer inh: inactive

What do the screens show for `CCC[C@@H]1C(=O)OC[C@@H]1Cc1cncn1C`?
Dicer inh: inactive

Results for O=C1c2oc3ccccc3c(=O)c2C(c2ccc(O)cc2)N1Cc1ccc(F)cc1 (configuration not stated) ?
Dicer inh: inactive

How did CCOC(=O)c1c(NC(=O)COc2ccccc2)sc2c1CC(C)(C)OC2 do in these assays?
Dicer inh: inactive

What do the screens show for `CCNc1nc(-c2ccc(Cl)cc2)c(-c2ccc(C)cc2)s1`?
Dicer inh: inactive

Results for COc1ccc(C2CC(=O)C3=C(C2)NC(C)=C(C(=O)OC(C)C)C3c2cccnc2)cc1 (configuration not stated) ?
Dicer inh: inactive

Results for CCOC(=O)Cn1c2ccccc2n2nc(C)c(=O)nc12 ?
Dicer inh: inactive

How did CCOC(=O)c1cc(-c2cccs2)nn1C(=O)c1ccccc1 do in these assays?
Dicer inh: inactive

How did O=C1c2oc3ccc(F)cc3c(=O)c2C(c2ccc(O)cc2)N1Cc1ccccc1Cl (configuration not stated) do in these assays?
Dicer inh: inactive

Results for COc1ccc(-c2nnc(SCCC(=O)O)o2)cc1 ?
Dicer inh: inactive

What do the screens show for `COc1ccccc1NC(=O)CSC1=NCCS1`?
Dicer inh: 4.2

Results for COc1ccc(C2N(S(=O)(=O)c3ccccc3)CCN2S(=O)(=O)c2ccccc2)cc1 ?
Dicer inh: inactive

What do the screens show for `COc1ccccc1NC(=O)CSc1cc(C(F)(F)F)cc(C(F)(F)F)c1`?
Dicer inh: inactive

What do the screens show for `CSc1cccc(NC(=O)C(=O)N/N=C/c2ccc(N(C)C)cc2Cl)c1`?
Dicer inh: inactive

How did Cc1ccc(-c2nnc(-c3ccc(C)cc3)o2)cc1 do in these assays?
Dicer inh: 5.08

Results for COC(=O)c1ccc(C2Nc3ccc(C)cc3-c3cc(C)nn32)cc1 (configuration not stated) ?
Dicer inh: inactive

How did O=S(=O)(Nc1ccccc1C(F)(F)F)c1cccs1 do in these assays?
Dicer inh: inactive

What do the screens show for `COc1cc2cc(-c3ccccc3)nc(C)c2cc1OC`?
Dicer inh: inactive

How did O=C(NC(=O)C1CCCCC1)c1ccccc1O do in these assays?
Dicer inh: inactive

What do the screens show for `CCSCCOC(=O)C1=C(C)NC2=C(C(=O)CCC2)C1c1ccc(OC)cc1OC` (configuration not stated)?
Dicer inh: inactive

How did Cc1c(C)c(C)c(S(=O)(=O)NNc2c(Cl)cccc2Cl)c(C)c1C do in these assays?
Dicer inh: inactive

How did O=C1C=CC(=O)C(CCCCCCC2=CC(=O)C=CC2=O)=C1 do in these assays?
Dicer inh: inactive

How did COc1cc(/C=N/N)cc(OC)c1OC do in these assays?
Dicer inh: inactive

What do the screens show for `COc1cc(C2C(C(=O)OC3CCCC3)=C(C)NC3=C2C(=O)CC(C)(C)C3)cc(Cl)c1O` (configuration not stated)?
Dicer inh: inactive

How did COc1cc(C(F)(F)F)nc2c(C(=O)NNC(=O)c3ccc(Cl)cc3)scc12 do in these assays?
Dicer inh: inactive

Results for CCOC(=O)c1c(C)nn(-c2ncccc2N)c1C ?
Dicer inh: inactive

What do the screens show for `COc1ccc(OC)c(C2SCCN2S(=O)(=O)c2ccccc2)c1` (configuration not stated)?
Dicer inh: inactive

How did CCSc1nc2c(c(=O)[nH]1)C1(CCCC1)Cc1ccccc1-2 do in these assays?
Dicer inh: inactive

What do the screens show for `CCCOC(=O)C1=C(C)NC2=C(C(=O)CCC2)C1c1ccc(SC)cc1` (configuration not stated)?
Dicer inh: inactive

What do the screens show for `CC1(C)CC(=O)C(C=Nc2cc(C(F)(F)F)cc(C(F)(F)F)c2)=C(O)C1`?
Dicer inh: inactive

How did NC(=O)C1CCN(C(=O)Nc2cc3ccccc3s2)CC1 do in these assays?
Dicer inh: inactive

What do the screens show for `CC1CN(Cc2c(O)ccc3c2oc(=O)c2ccccc23)CC(C)O1` (configuration not stated)?
Dicer inh: 3.1

How did CCOc1ccc(C2C(C(=O)OC3CCCC3)=C(C)NC3=C2C(=O)CCC3)cc1 (configuration not stated) do in these assays?
Dicer inh: inactive

Results for CCCCc1cc(C)c2nc(-c3ccc(OC)c(OC)c3)cc(C(=O)O)c2c1 ?
Dicer inh: inactive

Results for CSc1sc(-c2nc(C(C)(C)C)cs2)c2c1C(=O)CCC2 ?
Dicer inh: inactive

What do the screens show for `COc1ccc(OC)c(C2SCCN2S(=O)(=O)c2ccc3ccccc3c2)c1` (configuration not stated)?
Dicer inh: inactive

What do the screens show for `O=C(Cn1nnc2sc3c(c2c1=O)CCCC3)Nc1ccc(F)c(Cl)c1`?
Dicer inh: 3.56

How did COc1ccc2c(c1)-c1c(sn(-c3cc(C)ccc3O)c1=S)C(C)(C)N2 do in these assays?
Dicer inh: inactive

What do the screens show for `O=C1ON=C(c2ccccc2)C1C=C1CCCC1` (configuration not stated)?
Dicer inh: 4.2

How did N[C@@H](Cc1cc(I)c(Oc2ccc(O)c(I)c2)c(I)c1)C(=O)O do in these assays?
Dicer inh: 3.25

Results for O=C(NNC(=S)Nc1cc(Cl)ccc1Cl)c1ccccc1Cl ?
Dicer inh: inactive

What do the screens show for `CN(Cc1ccccc1)C(=O)CSc1nc(-c2ccco2)cc(C(F)(F)F)n1`?
Dicer inh: inactive

Results for COC(=O)NC(O)C(=O)c1ccccc1 (configuration not stated) ?
Dicer inh: inactive

Results for CC1CCC2C(=O)N(c3ccc(C(=O)OC(C)C(=O)c4ccccc4)cc3)C(=O)C2C1 (configuration not stated) ?
Dicer inh: 3.1

Results for NC(Cc1c[nH]c2ccc(Br)cc12)C(=O)O (configuration not stated) ?
Dicer inh: inactive

What do the screens show for `CCCn1c(C)cc(C)c(C#N)c1=O`?
Dicer inh: inactive

Results for O=C(Cn1nnc2sc3c(c2c1=O)CCCC3)Nc1ccc(Cl)cc1 ?
Dicer inh: inactive

How did Oc1ccc(Cl)cc1C1=NN2C(C1)c1ccccc1OC2c1cccnc1 (configuration not stated) do in these assays?
Dicer inh: inactive

What do the screens show for `CCCCC(CC)CNC(=O)C1C2C=CC(O2)C1C(=O)O` (configuration not stated)?
Dicer inh: inactive

How did N#Cc1c(-c2ccccc2)cc(SCc2ccc(Cl)cc2)n2c1nc1ccccc12 do in these assays?
Dicer inh: inactive

Results for CN(C)c1ccc(/C=C/c2nc(-c3ccccc3O)n[nH]2)cc1 ?
Dicer inh: inactive

How did COc1ccc(/C=C/c2nc(-c3ccccc3O)n[nH]2)cc1 do in these assays?
Dicer inh: 26.2

Screens deposited in PubChem BioAssay by Center for Chemical Genomics, University of Michigan.
